Experimental findings from PubChem BioAssay (NCATS) are described below.

Records with an inconclusive call do not appear. Unmarked numbers belong to inactive results. Activity calls are given as the source filed them. The call rests on the fitted dose curve; in most records, active means well fitted curve in the direction sought with a large enough effect; inconclusive means small, poorly fitted or top-dose-only effect, or another doubt; inactive means no such curve, though single readings can be large; an effect the other way counts as inactive or inconclusive.

The target of test [1] is Rap guanine nucleotide exchange factor 3 (Homo sapiens) (UniProt O95398). The test can be described thus: Confirmatory qHTS for antagonist of cAMP-regulated guanine nucleotide exchange factor 3 (EPAC1) (AID 1645880). Further: nearly all actives have a fitted effect of over 55% in size. Further: potency means the concentration at half of the fitted maximal effect. The method, boiled down:
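Nucleotide exchange uses 100 nM EPAC1, 250 nM RAP1B-BODIPY-GDP and 50 uM GDP, with compounds in a concentration-titration series. After 5 min at room temperature, fluorescence (480 nm ex/540 nm em) is read every 5 min for 30 min. Data are normalized to control ATA and DMSO.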
A general note: In qHTS, concentration-response curves come from the screen itself.

For test [2] the target is unchanged. The test is described as follows: Confirmatory qHTS for agonist of cAMP-regulated guanine nucleotide exchange factor 3 (EPAC1) (AID 1645881). Further: nearly all actives have a fitted effect of over 75% in size. Further: potency means the concentration at half of the fitted maximal effect.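 On activation: EPAC1 catalysed release of BODIPY-GDP from Rap1B seen as fluorescence loss; 100% = effect of cAMP agonist control.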
Test [3] has as its target Rap guanine nucleotide exchange factor 4 (Homo sapiens) (UniProt Q8WZA2). The test can be described thus: Confirmatory qHTS for agonist of cAMP-regulated guanine nucleotide exchange factor 4 (EPAC2) (AID 1645884).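 Further: nucleotide exchange releases bodipy-GDP from Rap1 and this lowers its fluorescence; nearly all actives have a fitted effect of over 65% in size.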 Further: potency means the concentration at half of the fitted maximal effect. On activation: on the % scale 0 is the no-effect control and ±100 the full control effect.
Test [4] has the same target. The test is described as follows: Confirmatory qHTS for antagonist of cAMP-regulated guanine nucleotide exchange factor 4 (EPAC2) (AID 1645885). Further: nearly all actives have a fitted effect of over 25% in size. Further: potency means the concentration at half of the fitted maximal effect. On activity change, negative = inhibition: on the % scale 0 is the no-effect control and ±100 the full control effect.
In test [5] the target is Rap guanine nucleotide exchange factor 3 (Homo sapiens) (UniProt O95398). The test can be described thus: Counterscreen qHTS for antagonist of cAMP-regulated guanine nucleotide exchange factor 3 (EPAC1) (AID 1645888).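 Further: fluorescence loss as bound BODIPY-GDP is released from Rap1B; % of control where 0% means no effect.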 The procedure, abridged: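 Rap1B-BODIPY-GDP 250 nM + GDP 50 uM; cpds 7-pt, final 9.74 nM–152 uM (activator mode) or from 7.32 nM upwards (inhibitor mode); RT; FI 480/540 nm at 5 and 30 min, then ± cAMP, reread.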
Sequence of Rap guanine nucleotide exchange factor 3 (Homo sapiens) (O95398 whole entry, looked up): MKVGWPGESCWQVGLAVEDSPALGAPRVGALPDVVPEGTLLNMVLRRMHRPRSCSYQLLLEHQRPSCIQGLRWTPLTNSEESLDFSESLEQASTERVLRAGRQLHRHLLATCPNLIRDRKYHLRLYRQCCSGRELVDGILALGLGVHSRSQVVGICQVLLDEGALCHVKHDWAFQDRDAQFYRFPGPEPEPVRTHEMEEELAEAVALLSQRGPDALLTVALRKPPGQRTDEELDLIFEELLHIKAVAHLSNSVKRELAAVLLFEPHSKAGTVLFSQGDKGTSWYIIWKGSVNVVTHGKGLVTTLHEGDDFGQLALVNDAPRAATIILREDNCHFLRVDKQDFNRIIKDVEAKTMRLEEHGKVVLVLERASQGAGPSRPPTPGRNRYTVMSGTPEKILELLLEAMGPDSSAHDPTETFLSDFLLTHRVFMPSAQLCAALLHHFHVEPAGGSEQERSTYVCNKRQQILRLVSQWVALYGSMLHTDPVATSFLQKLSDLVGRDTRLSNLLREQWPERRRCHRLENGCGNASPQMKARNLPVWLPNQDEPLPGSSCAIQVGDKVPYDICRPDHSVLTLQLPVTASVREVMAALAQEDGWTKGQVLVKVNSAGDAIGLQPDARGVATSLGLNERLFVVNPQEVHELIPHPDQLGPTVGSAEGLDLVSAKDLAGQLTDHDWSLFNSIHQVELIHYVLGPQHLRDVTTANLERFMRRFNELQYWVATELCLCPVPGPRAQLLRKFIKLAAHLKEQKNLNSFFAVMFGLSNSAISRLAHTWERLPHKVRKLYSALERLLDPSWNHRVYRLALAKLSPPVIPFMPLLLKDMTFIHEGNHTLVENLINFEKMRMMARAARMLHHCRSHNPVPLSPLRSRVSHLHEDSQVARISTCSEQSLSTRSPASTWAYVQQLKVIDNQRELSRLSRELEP

Sequence of Rap guanine nucleotide exchange factor 4 (Homo sapiens) (Q8WZA2 whole entry, looked up): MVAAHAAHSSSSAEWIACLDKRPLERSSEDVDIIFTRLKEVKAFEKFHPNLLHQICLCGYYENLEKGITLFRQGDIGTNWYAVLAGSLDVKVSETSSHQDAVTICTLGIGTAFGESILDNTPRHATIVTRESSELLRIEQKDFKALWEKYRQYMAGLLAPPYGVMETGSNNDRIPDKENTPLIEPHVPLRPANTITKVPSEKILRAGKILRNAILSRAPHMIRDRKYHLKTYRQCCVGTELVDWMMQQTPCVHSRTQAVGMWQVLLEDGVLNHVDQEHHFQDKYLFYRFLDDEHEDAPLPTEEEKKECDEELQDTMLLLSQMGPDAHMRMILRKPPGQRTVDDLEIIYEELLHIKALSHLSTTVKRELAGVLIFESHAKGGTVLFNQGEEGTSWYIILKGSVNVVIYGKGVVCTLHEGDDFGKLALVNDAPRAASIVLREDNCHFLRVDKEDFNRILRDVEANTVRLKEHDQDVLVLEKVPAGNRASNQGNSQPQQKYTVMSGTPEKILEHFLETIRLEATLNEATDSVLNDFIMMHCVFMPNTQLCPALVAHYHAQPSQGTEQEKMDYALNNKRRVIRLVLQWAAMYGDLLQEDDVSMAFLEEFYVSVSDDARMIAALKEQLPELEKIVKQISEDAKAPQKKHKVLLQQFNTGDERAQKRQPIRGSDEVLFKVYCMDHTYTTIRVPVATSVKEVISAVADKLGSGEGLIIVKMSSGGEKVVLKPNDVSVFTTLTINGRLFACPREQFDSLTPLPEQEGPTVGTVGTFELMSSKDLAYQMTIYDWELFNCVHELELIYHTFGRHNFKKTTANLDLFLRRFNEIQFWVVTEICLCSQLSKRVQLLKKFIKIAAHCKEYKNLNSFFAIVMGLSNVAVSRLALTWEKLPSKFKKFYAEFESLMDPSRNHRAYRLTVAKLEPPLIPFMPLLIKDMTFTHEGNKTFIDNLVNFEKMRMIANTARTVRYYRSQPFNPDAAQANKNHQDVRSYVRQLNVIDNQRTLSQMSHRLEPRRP

Regarding `Cc1ccc2c(c1)c1c3n2CCN(C(=O)C2CC2)C3CCC1` (stereo not given), the Potency entry in test [1], in test [2], in test [3] and in test [5] was “inactive” in each case. Further, the Potency in test [4] was 75.7 µM (active).
`O=c1[nH]c([N+](=O)[O-])nn1C(c1ccccc1)c1ccccc1`: the Potency entry in test [1], in test [2], in test [3] and in test [5] was “inactive” each time. Besides, the Potency in test [4] was 26.9 µM (active).
Turning to `O=C(Nc1nc(-c2ccccc2)cs1)c1ccccc1NS(=O)(=O)c1ccc(F)cc1`, the Potency in test [1] and in test [4] was 19 µM (active) in each case. In addition, the Potency result in test [2], in test [3] and in test [5] was “inactive” in each case.
For `COc1cccc2sc(N3CCN(c4nc5ccccc5s4)CC3)nc12`, the Potency entry in test [1], in test [2] and in test [4] was “inactive” in each case. The activation in test [3] was 2.2% [at 17.1 µM, percent relative to cAMP agonist control]. In addition, the activity change, negative = inhibition in test [5] was -13.4% [at 30.8 µM].
Turning to `Clc1ccc(CSc2nnc(-c3ccncc3)s2)cc1`, the Potency entry in test [1], in test [2], in test [3], in test [4] and in test [5] was “inactive” throughout.
Regarding `O=C(/C=C/c1ccco1)Nc1cccc(C(=O)Nc2ccccc2C(=O)O)c1`, the Potency in test [1] was 3.98 µM (active). In addition, the Potency result in test [2] and in test [4] was “inactive” throughout. The activation in test [3] was 3.49% [at 17.1 µM, percent relative to cAMP agonist control]. Besides, the activity change, negative = inhibition in test [5] is 19% [at 30.8 µM].
`COC(=O)C1=NNCC12CC(=O)N(c1ccc(Br)cc1)C2=O` (stereo not given): the Potency entry in test [1], in test [2], in test [3], in test [4] and in test [5] was “inactive” throughout.
For `Cc1ccccc1OCCn1cnc2c(N)ncnc21`, the Potency entry in test [1], in test [2], in test [3], in test [4] and in test [5] was “inactive” in each case.
As for `CC1CCN(c2ccc3c(c2)S(=O)(=O)c2ccccc2C3=O)CC1`, the Potency entry in test [1], in test [4] and in test [5] was “inactive” in each case. Moreover, the results for the Potency in test [2] and in test [3] were 112 µM (active) and 100 µM (active), respectively.
As for `CCCCn1c(CN2CCOCC2)nc2c1c(=O)n(C)c(=O)n2C`, the Potency entry in test [1], in test [2], in test [3], in test [4] and in test [5] was “inactive” in each case.
As to `COc1ccc(OC)c(Nc2nc3ccccc3nc2-n2nc(C)cc2C)c1`, the Potency entry in test [1], in test [2], in test [3], in test [4] and in test [5] was “inactive” in each case.
Regarding `COc1cc2c(-c3ccc4c(c3)OCO4)c(-c3ccsc3)oc(=O)c2cc1OC`, the Potency result in test [1], in test [2] and in test [4] was “inactive” each time. The activation in test [3] was 13.2% [at 17.1 µM, percent relative to cAMP agonist control]. Also, in test [5], the activity change, negative = inhibition is 10.4% [at 30.8 µM].
For `COc1ccc(-n2ccn(Cc3ccccc3Cl)c(=O)c2=O)cc1OC`, the Potency result in test [1], in test [2], in test [3], in test [4] and in test [5] was “inactive” each time.
For the compound `CC1CC1C(=O)OCC(=O)NNC(=O)COc1ccc(Br)cc1` (stereo not given), the Potency entry in test [1], in test [2] and in test [4] was “inactive” in each case. In addition, the activation in test [3] is 2.41% [at 17.1 µM, percent relative to cAMP agonist control]. Besides, in test [5], the activity change, negative = inhibition was 26.9% [at 30.8 µM].
Regarding `CC1CCCCC1NC(=O)COC(=O)c1c2c(nc3ccccc13)/C(=C/c1ccco1)CC2` (stereo not given), the Potency in test [1] was 75.7 µM (active). Moreover, the Potency result in test [2], in test [3], in test [4] and in test [5] was “inactive” each time.
On to `CC(=O)Nc1ccc(NS(=O)(=O)c2cn(C)c(=O)n(C)c2=O)cc1`, for which the Potency result in test [1], in test [2] and in test [4] was “inactive” in each case. Further, the activation in test [3] was 8.18% [at 17.1 µM, percent relative to cAMP agonist control]. Further, the activity change, negative = inhibition in test [5] was 9.16% [at 30.8 µM].
In the case of `O=C(c1ccc2nc(N3CCOCC3)sc2c1)N1CCC(Cc2ccccc2)CC1`, the Potency result in test [1], in test [2], in test [3], in test [4] and in test [5] was “inactive” in each case.
With `CCCCCCOC(=O)C(C#N)c1nc2ccccc2nc1N1CCOCC1` (stereo not given), the Potency in test [1] and in test [4] was 75.7 µM (active) each time. Further, the Potency result in test [2], in test [3] and in test [5] was “inactive” throughout.
Turning to `CC(=C\c1ccccc1)/C=C1/SC(=S)N(CCCC(=O)O)C1=O`, in test [1], the Potency was 84.9 µM (active). The Potency entry in test [2], in test [3], in test [4] and in test [5] was “inactive” throughout.
In the case of `CCOC(=O)c1c(C)nc2sc(C(N)=O)c(N)c2c1-c1ccccc1`, the Potency result in test [1], in test [2] and in test [4] was “inactive” throughout. In test [3], the activation was -0.736% [at 17.1 µM, percent relative to cAMP agonist control]. In test [5], the activity change, negative = inhibition is -13.8% [at 30.8 µM].
As for `Cc1ccc(S(=O)(=O)NC(=O)Cn2nnc(-c3ccccc3)c2COc2ccc3ccccc3c2)cc1`, the Potency in test [1] is 19 µM (active). Also, the Potency entry in test [2], in test [3], in test [4] and in test [5] was “inactive” throughout.
Consider `Cc1ccc2c(c1)CCCN2C(=O)c1cc(C)c(C)s1`, for which the Potency result in test [1], in test [2], in test [3] and in test [5] was “inactive” in each case. The outcome in test [4] was “inactive [at 12.7 µM]”.
